# Only some compounds are listed: those with a hit (about 3.1% of all), similar ones and a draw of the others.
# GSIS activator = primary screen for activators of insulin secretion dependent on glucose, INS-1E cells, GLuc reporter luminescence; activation, % at 16.6 µM; hit rate 0.61% among 370,000; INS-1E GLuc reporter insulin secretion, 2-3 h;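 active means lowest replicate activation of at least 40%, so every replicate reaches that level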;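 further: 0% = median of neutral control wells and 100% = median of IBMX positive control wells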
# PAX8 inh HTS = lowers PAX8-driven luciferase in RMG-I cells. inhibition, % at 12.6 µM. RMG-I TPO-luciferase reporter, SteadyGlo, 24 h. AID 652154. hit rate 1.2% among 360,000;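 active means mean replicate inhibition at least 60% with every replicate also reaching 60%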;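 further: luciferase light reporting Pax8 driven TPO promoter activity; plate controls were median of neutral control wells for no effect and mitoxantrone controls for full effect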
# EWS-Fli inh = EWS/Fli transcriptional activity inhibition | hit rate 0.67% among 350,000 | inhibition, % at 12.6 µM | A673 NR0B1-luciferase reporter, viability-normalised;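 active means mean inhibition of at least 50% after viability correction, with every replicate also passing that limit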;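 further: firefly luciferase signal divided by Alamar Blue viability fluorescence both relative to DMSO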
# HIV Env fusion = inhibitors of HIV Env-mediated cell fusion; hit rate 1.1% among 360,000; HeLa-JRFL Env/CEM21 cell fusion, luciferase; inhibition, % at 12.3 µM;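 active means mean replicate inhibition score of at least 50 and every replicate individually at or above 50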;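 further: 0% = plate neutral controls and 100% = maraviroc near 300 nM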
# miR122 inh = blocks miR-122 activity in Huh7 sensor cells; Huh7 miR-122 Renilla luciferase sensor, 48 h; neutral wells = 0, positive control = 100; activation (reporter increase), % at 12.5 µM; hit rate 0.3% among 340,000; AID 602342;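 active means mean replicate activation score at least 90 and every replicate individually at or above 90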;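 further: higher luciferase means less miR-122 activity so hits act as miR-122 inhibitors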
# C2C12 statin = protects C2C12 myotubes from simvastatin toxicity; ATP luminescence, 48 h; scaled: DMSO 0, geranylgeraniol control 100; rescue of ATP level, % at 7.49 µM; hit rate 0.78% among 330,000; AID 602340;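 active means mean ATP rescue above about 67%, or every replicate alone reaching that limit, limit read from the data, passing the limit was not always enough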;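 further: myotubes were challenged with 10 µM simvastatin during compound exposure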
# Active calls of the source: *; ? = inconclusive; . = no result given; [ ] = another dose, or the depositor's remark.
SMILES,GSIS activator,PAX8 inh HTS,EWS-Fli inh,HIV Env fusion,miR122 inh,C2C12 statin
Cc1ccc(-c2nnc(OCCN3CCOCC3)c3ccccc23)cc1,.,-0.3,.,-216.2,-4.9,111.4*
COc1ccccc1-c1cnc2c(c1)C(=O)N([C@@H](C)CO)C[C@H](C)[C@H](CN(C)Cc1cccc(F)c1)O2,-15.6,.,-1.7,13.2[16.7 µM],2.8[16.7 µM],-11.5
COc1cc(C=c2c3ccccc3n3c2cc(-c2ccccc2)[n+]3C)cc(OC)c1OC,24.0,92.6*,7.9,19.6,.,.
CCc1c(C)c2ccc(OCC(=O)N(C)C)c(C)c2oc1=O,.,.,.,-30.6,-2.4,0.5
Cc1ccc(-c2csc3ncnc(SCC(=O)O)c23)cc1,13.8,-2.2,-3.2,-2.1,8.7,0.4
O=C(COC(=O)c1cccs1)NCc1ccccc1,-4.0,.,.,.,.,5.0
Cc1ccc(Nc2nc(NCC3CCCO3)nc(N)c2[N+](=O)[O-])cc1 (configuration not stated),81.4*,7.5,.,-48.3,.,.
O=C1CC(=O)Nc2cc(S(=O)(=O)Nc3ccc(F)cc3Cl)ccc2N1,1.3,-19.6,-4.1,-30.8,-4.6,1.8
Cc1nc(NCc2ccco2)c2c(C)c(C)sc2n1,.,.,.,-3.7,129.2*,?
CCNc1nc(NC(C)C)nc(N(C#N)C(C)C(=O)N(C)C)n1 (configuration not stated),.,.,.,.,-0.3,-5.1
COc1ccc(-n2c(-c3ccc(Cl)cc3)c[nH]c2=S)cc1,200.3*,1.2,-10.3,0.3,-8.4,37.6
NC(=O)c1ccsc1NC(=O)CCS(=O)(=O)c1ccc(Cl)cc1,-9.7,64.7*,10.4,21.0,.,-11.8
O=C(Nc1cccc(NC(=O)c2cccs2)c1)c1ccc([N+](=O)[O-])o1,-13.8,100.8*,14.4,-59.5,79.5,54.7
Cc1cc([N+](=O)[O-])ccc1N,41.6*,.,-3.9,-23.8,.,.
CCOC(=O)c1sc2nc(C3CC3)cc(-c3ccc(OC)cc3)c2c1N,17.7,.,.,.,-5.7,98.1*
COc1ccc(C(=O)NCC(=O)OCC(=O)NC(=O)NC2CCCCC2)cc1OC,.,.,.,.,-5.5,11.4
CC1(C)Cc2nc3sc4c(OCc5ccccc5)ncnc4c3cc2CO1,-9.6,21.4,.,-101.2,-13.1,73.7*
Cc1c(P(=S)(c2ccccc2)c2ccccc2)[n+]2ccccc2n1CCc1ccccc1,-20.4,88.8*,16.7,13.8,-15.4,-44.6
COc1cccc(OC)c1C(=O)n1nc(C)cc1C,4.9,-1.5,.,-57.7,4.2,5.4
C[C@H](CO)N1C[C@H](C)[C@@H](CN(C)CC2CCCCC2)OCCCC[C@H](C)Oc2ccc(NC(=O)Nc3ccc(C(F)(F)F)cc3)cc2C1=O,-19.7,14.1,60.3*,4.7[16.7 µM],-27.0[16.7 µM],.
COc1ccc(NC(=O)c2cc3n(n2)C(C(F)(F)F)CC(c2ccc4c(c2)OCO4)N3)cc1OC (configuration not stated),.,.,.,.,-6.2,-10.7
C=CC(=O)Nc1cccc(N(C)c2ccnc(Nc3ccc(N4CCN(C)CC4)cc3)n2)c1,.,.,.,.,.,-15.1
COc1ccc(OC)c(NC(=O)c2cc(-c3cc(Cl)ccc3O)n[nH]2)c1,.,26.0,.,55.2*,-27.5,-28.0
COc1ccc(NC2CC(=O)N(C(C)C)C2=O)cc1 (configuration not stated),0.4,.,-71.8,.,-2.0,8.2
CCOC(=O)Nc1ccc([N+](=O)[O-])cc1C,1.7,43.8,2.3,.,-2.7,.
SMILES,GSIS activator,PAX8 inh HTS,EWS-Fli inh,HIV Env fusion,miR122 inh,C2C12 statin
CCOC(=O)c1ccc(NS(=O)(=O)c2cc(C)ccc2OC)cc1,.,8.1,.,31.1,373.0*,-4.6
O=C(Nc1cccc(F)c1)N[C@H]1CC[C@H](CCNS(=O)(=O)c2cccc(Cl)c2)O[C@@H]1CO,-10.4,-26.2,22.4,?,.,15.2
COc1ccc(S(=O)(=O)Nc2ccc3c(c2)C(=O)N([C@@H](C)CO)C[C@H](C)[C@H](CN(C)C(=O)Cc2ccccc2)OCCCC[C@@H](C)O3)cc1,-17.5,-6.7,2.3,-1.1[16.7 µM],7.1[16.7 µM],.
O=C(NC1CCCCC1)C(c1cccs1)N(Cc1cccs1)C(=O)c1ccco1 (configuration not stated),.,.,.,83.6*,4.7,10.1
COc1cccc(NS(=O)(=O)c2c(C)cc(C)cc2C)c1,.,.,.,?,398.8*,3.2
CCCNC(=O)C[C@@H]1CC[C@H]2[C@@H](COc3ccc(NC(=O)c4cccc(C(F)(F)F)c4)cc3C(=O)N2C)O1,2.9,3.4,3.8,25.3[16.7 µM],-5.2[16.7 µM],3.0
CCN1C(=O)c2cccc3c(S(=O)(=O)NCc4ccccc4)ccc1c23,-11.5,-13.0,10.1,-8.8,.,6.8
Cc1ccc(S(=O)(=O)N2CCCc3ccccc32)cc1,.,4.3,1.8,2.3,3.3,-7.4
O=C(OCC(=O)N1CCN(c2ccccc2)CC1)C1=COCCO1,1.4,.,.,-67.4,-0.4,-8.9
COc1ccc([Si](C)(C)[C@H]2[C@H](CCn3cc(CCO)nn3)O[C@@]3(C(=O)N(Cc4cccc(N5CCOC5=O)c4)c4ccccc43)[C@@H]2C)cc1,.,83.4*,-0.9,15.6[16.7 µM],.,.
CCN(CC(=O)Nc1cc(Cl)ccc1C)C(=O)C1CCN(c2ncnc3sc(C)c(C)c23)CC1,.,42.4,9.8,60.6*,-10.8,-12.0
CC(O)c1nc2ccccc2n1Cc1ccccc1 (configuration not stated),14.7,6.1,0.7,-11.7,-6.8,7.9
COCCNC(=O)c1cc2c(c(-c3cccc(-c4cccc(F)c4)c3)n1)[C@@H](CCO)N(S(=O)C(C)(C)C)C2 (some centres not stated),.,10.9,5.2,8.7[16.7 µM],.,.
COc1ccc2cc(-c3cc(C(=O)OCC(=O)NC4CCS(=O)(=O)C4)c4ccccc4n3)ccc2c1 (configuration not stated),90.9*,-2.6,.,-54.7,.,.
CNC[C@H]1Oc2cc(-c3ccncc3)ccc2S(=O)(=O)N([C@H](C)CO)C[C@@H]1C,9.1,.,-6.3,-6.4[16.7 µM],2.6[16.7 µM],6.7
COc1ccc(-c2[nH]nc3nc(N4CCN(C(=O)c5ccoc5)CC4)cc(C(F)(F)F)c23)cc1,-2.5,33.8,55.1*,3.7,11.1,-21.8
C=CCSc1nc(=O)n2cccc(C)c2n1,66.7*,.,-9.2,.,-0.9,-19.2
CCCC#Cc1ccc2c(c1)O[C@H](CN(C)S(=O)(=O)c1cccc(OC)c1)[C@H](C)CN([C@@H](C)CO)S2(=O)=O,-1.9,1.4,24.4,-1.9[16.7 µM],11.8[16.7 µM],-33.0
